# Biological target: Follistatin (Homo sapiens) (UniProt P19883)
# Assay: FST protein binding to printed compounds – biochemical, small-molecule microarray, 635/667 nm fluorescence, primary screen (AID 1132)
# Details: 635 nm fluorescence, higher = more signal
# Chain of Follistatin (Homo sapiens) (P19883 whole entry, looked up): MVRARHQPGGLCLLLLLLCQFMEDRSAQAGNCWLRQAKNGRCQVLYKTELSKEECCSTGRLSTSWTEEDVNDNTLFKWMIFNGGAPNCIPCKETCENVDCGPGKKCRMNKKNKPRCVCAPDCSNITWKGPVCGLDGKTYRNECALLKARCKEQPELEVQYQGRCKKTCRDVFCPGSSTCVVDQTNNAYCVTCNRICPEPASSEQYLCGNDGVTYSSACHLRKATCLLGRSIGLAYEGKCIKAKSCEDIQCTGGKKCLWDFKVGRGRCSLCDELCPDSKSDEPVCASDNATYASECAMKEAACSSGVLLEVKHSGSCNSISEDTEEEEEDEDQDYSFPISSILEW
row,Structure (SMILES),composite z-score
1,NCCCCCNC(=O)[C@@H]1C[C@@H]2C(=O)N3CCC[C@H]3C(=O)N2[C@@H]1c1cccc(OCCO)c1,1.34
2,C=CC[C@]1(C(=O)NCc2ccccc2)N=C(c2ccc(OCCCO)cc2)O[C@H]1c1ccccc1,0.431
3,COCCOC(=O)N1C(=O)[C@@]2(c3cc(C#CCNC(N)=O)ccc31)[C@H](c1ccc(O)cc1)N1[C@H](c3ccccc3)[C@H](c3ccccc3)OC(=O)[C@H]1[C@@H]2C(=O)N1CCCCCCC1,1.3
4,O=C1[C@H]2[C@H]3[C@H](O)[C@H](O)CC(=NO[C@@H]4O[C@H](CO)[C@@H](O)[C@H](O)[C@H]4O)[C@@H]3CC[C@H]2C(=O)N1Cc1ccc2c(c1)OCO2,0.449
5,O=C1[C@H]2[C@H]3[C@H](O)[C@H](O)CC(=NOCc4ccccc4)[C@@H]3CC[C@H]2C(=O)N1C1CCCCC1,0.207
6,O=C1[C@H]2[C@H]3[C@H](O)[C@H](O)CC(=NO[C@@H]4O[C@H](CO)[C@@H](O)[C@H](O)[C@H]4O)[C@H]3CC[C@H]2C(=O)N1Cc1ccc2c(c1)OCO2,-0.164
7,O=C(NN=C1C[C@@H](O)[C@@H](O)[C@@H]2[C@@H]3C(=O)N(c4cccc(Oc5ccccc5)c4)C(=O)[C@@H]3CC[C@H]12)OCc1ccccc1,0.165
8,CC(C)CON=C1C[C@@H](O)[C@@H](O)[C@@H]2[C@@H]3C(=O)N([C@@H](C)c4ccccc4)C(=O)[C@@H]3CC[C@H]12,0.755
9,CC(=O)O[C@H]1C2=C(C(=O)[C@@H]3O[C@@H]31)[C@H]1C(C)O[C@@H]2[C@@]23C(=O)[C@@H]4O[C@@H]4[C@@H](O)C2=CO[C@H](C)[C@@H]13 (stereo partly specified),-0.419
10,CC(C)(C)N1C(=O)[C@H]2[C@H]3[C@H](O)[C@H](O)CC(=NOCc4ccccc4)[C@@H]3CC[C@H]2C1=O,0.785
11,O=C1[C@H]2[C@H]3[C@H](O)[C@H](O)CC(=NOC[C@@H](O)COCc4ccco4)[C@H]3CC[C@H]2C(=O)N1c1cccc(Oc2ccccc2)c1,-0.924
12,CC(C)=CCCC(C)=CCON=C1C[C@@H](O)[C@@H](O)[C@@H]2[C@@H]3C(=O)N(C[C@@H]4CCCO4)C(=O)[C@@H]3CC[C@@H]12,1.06
13,Cc1ccc(S(=O)(=O)N[C@@H]2COC(=O)[C@H](C)COC(=O)CC=C[C@H]2C)cc1,1.35
14,CCc1cc2c(nc1CC)CCN(CCC(C)=NO[C@@H](C)c1cc(-c3c(C)cc(C)cc3C)no1)C2,-0.265
15,CC(=O)OC[C@H]1O[C@@H](ON=C(C)CCN2CCc3nc(-c4ccccc4)c(-c4ccccc4)cc3C2)[C@H](OC(C)=O)[C@@H](OC(C)=O)[C@@H]1OC(C)=O,0.992
16,Cc1ccc(S[C@]2(C(=O)NCC(F)(F)F)CC(=O)N(Cc3ccccc3Cl)[C@@H]2c2ccc(CO)cc2I)cc1,-0.253
17,CO[C@@H]1COC(=O)CC=C[C@@H](C)COC(=O)[C@H](COCc2ccccc2)NC(=O)CC=C[C@H]1C,1.24
18,O[C@@H](Cc1ccccc1)[C@H]1C2C=CCCC(c3ccccc3)=C2CN1Cc1cccc(Cl)c1 (stereo partly specified),0.995

row,Structure (SMILES),composite z-score
1,CC(=O)OC[C@H]1O[C@H](CCON=C[C@@H](C)[C@H](OCc2ccccc2)C(C)C)C=C[C@@H]1OC(C)=O,0.319
2,CC1(C)OCC(C(O)C2=CCCCC2=O)CO1 (stereo unspecified),0.97
3,CO[C@@H]1COC(=O)CC=C[C@@H](C)[C@@H]2C=C[C@H](O)[C@@H](COC(=O)[C@H](C)NC(=O)CC=C[C@H]1C)O2,1.11
4,CCCCCN1CC=CC23O[C@@H]4C=CCOC(=O)[C@@H]4[C@H]2C(=O)N(CCCCCCO)[C@@H]3C1=O (stereo partly specified),-2.23
5,COCCCNC(=O)[C@@]1(C)c2ccccc2C(=O)N(Cc2ccc(OC(F)(F)F)cc2)[C@H]1c1ccc(CO)cc1,-0.0328
6,CC(C)[C@@H](OCc1ccccc1)[C@H](C)C=NO[C@H](C)c1cn([C@H](CO)Cc2ccccc2)nn1,0.171
7,c1ccc(C2NCCc3c2[nH]c2ccccc32)cc1 (stereo unspecified),0.236
8,O=C1NC(=O)C2C1C=CC(C(O)Cc1ccccc1)N2Nc1ccccn1 (stereo unspecified),0.194
9,CCOC(=O)[C@H](Cc1ccccc1)NC(=O)CCC1CC(OC(=O)NCCc2ccc(F)cc2)CC2(CCCC(COC(=O)NCC(c3ccccc3)c3ccccc3)O2)O1 (stereo partly specified),0.831
10,COCCOC(=O)N1C(=O)[C@@]2(c3cc(C#Cc4ccc(OC)cc4)ccc31)[C@H](C(=O)N1CCN(c3ncccn3)CC1)[C@H]1C(=O)O[C@H](c3ccccc3)[C@H](c3ccccc3)N1[C@@H]2c1ccc(OCCO)cc1,1.26
11,CC(=O)OC[C@H]1O[C@@H](ON=C[C@@H](C)[C@H](OCc2ccccc2)C(C)C)[C@H](OC(C)=O)[C@@H](OC(C)=O)[C@@H]1OC(C)=O,-1
12,COC(=O)CC=C[C@@H](C)[C@@H](C=NO[C@H](C)c1cn([C@@H]2COC[C@H]2O)nn1)OC,0.341
13,CC(CCN1CCc2nc(-c3ccccc3)c(-c3ccccc3)cc2C1)=NOC(C)CN1CCCCc2nc(C)c(C)cc21 (stereo unspecified),0.47
14,CC(=O)OC[C@H]1O[C@H](C#CCCCc2ccccc2)C=C[C@@H]1OC(C)=O,0.47
15,CCOc1ccc(N2C(=O)/C(=C/C=C/c3ccccc3OC)S(=O)(=O)C2c2cccc([N+](=O)[O-])c2)cc1 (stereo unspecified),0.475
16,COC(=O)[C@@H]1N=C(c2ccc(OCCCO)cc2)O[C@@H]1c1ccccc1N=[N+]=[N-],0.499
17,CCN1C(=O)[C@H]2[C@H]3[C@H](O)[C@H](O)CC(=NOC(C)CN4CCCCc5nc(C)c(C)cc54)[C@@H]3CC[C@H]2C1=O (stereo partly specified),0.861
18,CC(C)(C)OC(=O)CC[C@]1(C(N)=O)COC(c2ccc(OCCCO)cc2)=N1,1.1

# Reference: PubChem BioAssay
